Screening data as filed in PubChem BioAssay.
Compounds with a hit are over-represented: about 8% of the library has one in this group of screens.
LASV entry inh: qHTS for Inhibitors of binding or entry into cells for Lassa Virus. Lassa virus pseudotype entry inhibition, cell reporter. Potency, µM (series often up to 37.9 µM), for inactives: at the highest dose activity change, negative = inhibition, actives largely listed as inhibitors. 300,000 tested, 1.2% active; calls by dose curve; tested in HEK293 cells; further: potency means the concentration at half of the fitted maximal effect; on the % scale 0 is the no-effect control and ±100 the full control effect; nearly all actives have a fitted effect of over 50% in size
SARS PLpro yeast: qHTS of Yeast-based Assay for SARS-CoV PLP. Potency, µM (doses to about 32.9 µM), inactives show at the top dose activity, positive = growth rescue, most hits filed as activators. S. cerevisiae expressing SARS-CoV PLpro, growth rescue. 330,000 tested, 0.19% active. AID 485353, 2010; calls by dose curve; further: potency means the concentration at half of the fitted maximal effect; 0% is about no effect; nearly all actives have a fitted effect of over 55% in size
Marburg entry inh: qHTS for inhibitors of binding or entry into cells for Marburg Virus; Marburg virus pseudotyped entry inhibition, cell reporter; Potency, µM (doses to about 37.8 µM), for the others: at the highest dose activity change, negative = inhibition, usual class: inhibitors; 300,000 tested, 1.8% active; AID 540276, 2011; calls by dose curve; tested in HEK293 cells; further: potency means the concentration at half of the fitted maximal effect; on the % scale 0 is the no-effect control and ±100 the full control effect
HCV inhibitor: qHTS Assay for Inhibitors of Hepatitis C Virus (HCV) | Huh7.5.1 HCVcc-Cre infection, luciferase reporter, 44 h | Potency, µM (top dose mostly 41.8 µM), for the others: top-dose activity change, negative = inhibition, hits mostly inhibitors | 340,000 tested, 3.4% active | AID 651820, 2012; active means well fitted inhibition curve with a large enough effect; inconclusive means small, poorly fitted or top-dose-only effect, or another doubt; inactive means no such curve, though single readings can be large or run the other way; further: potency means the concentration at half of the fitted maximal effect; on the % scale 0 is the no-effect control and ±100 the full control effect
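Reporter virus HCVcc-Cre (~0.5 moi) infects cells exposed to compound; seeding density 1,000 cells/well with 4 h settling beforehand. Luminescence, 15 sec read, taken 44 h post-infection following a 15 min RT substrate incubation.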
FMDV inh: High Throughput Screening for Foot and Mouth Disease Virus Antivirals | FMDV antiviral cell-based qHTS | 410,000 tested, 1.2% active | Potency, µM (titrated, usually from 57.9 µM), for the others: top-dose activity change, negative = inhibition, usual class: inhibitors | AID 1159524, 2015; calls by dose curve; tested in HEK293T cells; further: read-out not given here; potency means the concentration at half of the fitted maximal effect; on the % scale 0 is the no-effect control and ±100 the full control effect; nearly all actives have a fitted effect of over 45% in size
HCMV antiviral: qHTS Assay for inhibitors of the human cytomegalovirus (HCMV) | HFF cells, HCMV-luciferase reporter, 72 h; stronger effect = lower value | 410,000 tested, 4.5% active | activity change, negative = inhibition, % at 57.5 µM | AID 1259415, 2018; in the data active means activity change below about -60%; inconclusive means no clear call, values can overlap the other calls; inactive means above about -39%; further: on the % scale 0 is the no-effect control and ±100 the full control effect
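Screen run at 2 compound doses on HFFs infected with reporter HCMV, MOI 1 PFU/cell. Luciferase activity from cell lysates at 72 h post infection gave inhibition relative to buffer-only and Salinomycin wells.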
* hit, by the source's call; ? = inconclusive; / = no result shown; ! = not confirmed by another sample; [ ] = remark or other dose.

SMILES	LASV entry inh	SARS PLpro yeast	Marburg entry inh	HCV inhibitor	FMDV inh	HCMV antiviral
Cc1ccc(-c2csc3nc(SCC(N)=O)n(Cc4ccccc4)c(=O)c23)cc1	-30%	16%	?	?	32µM*	-28
CCOC(=O)/C=c1/s/c(=C/c2ccc3cc(OC)ccc3c2)c(=O)n1CC(=O)NCC1CCCO1 (stereo unspecified)	-17%[46.1 µM]	/	-4%[46.1 µM]	?	-20%	-32
CC(C)c1ccc(NC(=O)C2CCCN(S(=O)(=O)c3ccc4[nH]c(=O)ccc4c3)C2)cc1 (stereo unspecified)	?	/	/	/	?	-92*
COc1ccc(C(=O)CSc2nc3ccccc3n2CC(=O)c2ccccc2)cc1	-1%	1%	-11%	?	/	-66*
C=CCn1c(SCn2nnc3ccccc3c2=O)nc2scc(-c3cccs3)c2c1=O	22%	11%	-24%	-22%	/	-3
COc1cccc(C(=O)N/N=C(/c2ccccc2)c2ccccn2)c1	?	-36%	?	?	?	-102*
COc1cc2cccc(OC)c(=O)c2c(O)c1OC	-1%[46.1 µM]	-1%	23%[46.1 µM]	5%	7%	147
COCCOC(=O)c1[nH]c2c(c1C)C(=O)CC(c1ccc(N(C)C)cc1)C2 (stereo unspecified)	?	5%	-18%[46.1 µM]	13µM*	-21%	31
COc1ccc(-c2nc(NC(C)=O)sc2-c2ccccc2)cc1	?	0%	-17%[46.1 µM]	10µM*	-6%	-4
CN(C)CCNC(=O)CC1(C)N=C(c2ccc(-c3ccccc3)cc2)N(C)O1 (stereo unspecified)	/	/	/	/	/	-10
CN(C)c1ncc2ncc(=O)n(Cc3ccc(F)cc3)c2n1	/	/	/	/	-26%	/
CN1CCN(CC(=O)Nc2ccc(Oc3ccccc3)cc2)CC1	-5%	0%	?	?	1%	?
CC(C)(C)C(=O)Nc1nnc(COc2ccc(Cl)cc2)s1	3%	-2%	9%	?	21%	-27
Cc1cc(N2CCN(C(=O)c3[nH]c(C(F)(F)F)nc3-c3ccccc3)CC2)c2ccccc2n1	/	/	/	/	-21%	-29
Cc1ccc(C(=O)N[C@H](C(=O)NC2CCCCCCC2)C(C)C)cc1	/	0%	/	11%	-9%	80
COCCCNc1nc2c(-c3cccc(Br)c3)nnn2c2ccccc12	27%[46.1 µM]	/	5%[46.1 µM]	/	21%	39
O=C(NC1CCCc2ccccc21)c1cn2ccccc2n1 (stereo unspecified)	7%	-2%	5%	?	43%	5
CC(C)C(=O)Nc1cc2c(cc1C(=O)c1ccccc1)OCCO2	-10%	2%	18%	-1%	-14%	-3
CCN(CC)CCCNC(=S)N(Cc1cccs1)Cc1cc2cc3c(cc2[nH]c1=O)OCCO3	6%	0%	?	-7%	-3%	-104*
C[C@]12CCC(=O)C=C1CCC1C3CC[C@](O)(C(=O)CO)[C@@]3(C)CC3OC312 (stereo partly specified)	/	/	/	/	-8%	/
CN(c1ccc(OCC(=O)Nc2ccccc2C(=O)O)cc1)S(=O)(=O)c1ccc(Cl)cc1	3.2µM*	1%	3.5µM*	-8%	-1%	-82*
CCc1ccc2nc(Nc3ccc(OC)cc3OC)c(C#N)cc2c1	20%[46.1 µM]	1%	-5%	3.5µM*	13%	-7
Cc1ccc(S(=O)(=O)OCCc2ccccc2)cc1	/	/	5%[14.2 µM]	/	/	/
CN1C(=O)C(O)(CC(=O)/C=C/c2ccco2)c2ccccc21 (stereo unspecified)	?	0%	18%[46.1 µM]	5%	-21%	-28
Cc1ccc(-c2nn(-c3ccccc3)cc2C(=O)O)o1	/	0%	/	/	/	/
SMILES	LASV entry inh	SARS PLpro yeast	Marburg entry inh	HCV inhibitor	FMDV inh	HCMV antiviral
O=C(NCCNC1CCC(c2ccccc2)CC1)c1cccs1 (stereo unspecified)	-10%	1%	?	?	-13%	-99*
Fc1ccc(Nc2nc(N/N=C/c3ccco3)nc(N3CCCCC3)n2)cc1	/	-8%	/	11µM*	16%	?
NC(N)=N/N=C/c1cn(-c2ccccc2)nc1-c1cccs1	?	1%	23µM*	?	?	-98*
COc1ccc(-c2cnnc(N/N=C/c3ccc(O)c(OC)c3)n2)cc1	5.8µM*	15%	?	?	-19%	?
O=C(Nc1ccc2c(c1)OCO2)c1noc2c1CCCC2	?	1%	7.1µM*	-3%	-11%	33
Cc1cnc(-n2ncc(C(=O)NCc3ccccn3)c2C2CC2)nc1-c1cccs1	/	/	/	/	-11%	/
COc1cc(=O)n2c(c1C(=O)NCc1ccco1)CCN(C(=O)c1cccnc1SC)CC2	/	/	/	/	17%	/
O=S(=O)(c1cccs1)N1CCN(CC(O)COc2cc(Cl)ccc2Cl)CC1 (stereo unspecified)	?	-23%	?	?	?	-61*
Cn1c(C2CCC2)nc2cc(C(=O)N3CCOc4ccccc4C3)cc(NC(=O)C3CCCO3)c21 (stereo unspecified)	/	/	/	/	-7%	/
Cc1ccc(/C=C/C(=O)OC(C)C(=O)Nc2ncc(Cl)cc2Cl)o1 (stereo unspecified)	1%	11%	-4%	-4%	-24%	-98*
CN(C)CCC(Oc1ccccc1OCc1ccccc1)c1ccccc1 (stereo unspecified)	?	/	?	-9%	-8%	-34
O=C(CSc1nnnn1C1CCCC1)Nc1cccc(NC(=O)c2ccco2)c1	4%	0%	-21%	-12%	/	-70*
CSc1ccc(NC(=O)Nc2cccn(Cc3ccccc3)c2=O)cc1	?	5%	?	3.5µM*	?	-84*
CCc1ccccc1NC(=O)COc1cccc2ccc(C)nc12	0%	1%	?	-18%	?	?
CCCCCCCC/C=C\C/C=C\C/C=C\CCCC(=O)NCCO	/	/	/	/	-17%[6.7 µM]	/
Cc1nc(-c2cccc(S(=O)(=O)N3CCCCC3)c2)cs1	-26%	-2%	?	0%	4%	-40
Cc1c(NC(=O)CSc2nc3ccccc3c(=O)n2C(C)C)c(=O)n(-c2ccccc2)n1C	/	2%	/	-13%	-14%	-65*
COc1cc(CNC(C)c2ccccc2)cc(Cl)c1OCC(=O)Nc1ccccc1 (stereo unspecified)	/	-1%	/	11µM*	?	-39
CCOc1ccccc1NC(=O)C(OC(=O)c1ccccc1NS(=O)(=O)c1cccs1)c1ccccc1 (stereo unspecified)	?	-9%	?	-22%	-1%	?
Cc1ccc(OCc2ccc(C(=O)NCc3cccnc3)cc2)cc1C	7.9µM*	-1%	8.9µM*	?	-16%	-72*
